First the molecules themselves.
B1: ENSMUSG00000042529.290|Kcnj12 (ssRNA)
RNA: GGGAGUUCUACAGUCCGACGAUCGCUUCGAUAUCCGCAUGCUAGGCACCUGUCAUUCUUUCUGAGUAGGUGGGCCUGUAUCCAGAGCAGGGUCUAGGGGCUCCUGCUCCCGGCUCAUCUCAGUGGCCUGAAGCAUUCAAAACUCUAGCCAGCCCCAUCCUCCUCCCUGCCAGAAUGGUCCAGUCCCUGGGCCCUGCUGGAGAGCAGCUCAAACUGCCUUUCAUCUCUGCCAAAGGCAGGCAGAUGCUGUAUUUUCAAAUUCUCCUGCCCUCUUUUCCCCUUUUUCCCUGUAUUUAUUUAUUGCCUCUUGCGGUCGCACUAGUGUGGAAUUCUCGGGUGUCAAGG
B2: ENSMUSG00000042529.419|Kcnj12 (ssRNA)
RNA: GGGAGUUCUACAGUCCGACGAUCGCUUCGAUAUCCGCAUGCUAGUGUGUGUGUGUGUGUGAACAUGUGUGAGGGUGUGGAGGUCCCAGGGUGUGUGUAUGUGAAUGUCAGUGGCUUGGGUGCUGUGUGGAGAGAGAGAGAGAGAGAGAGAGAGAGAGAGAGAGAGAGAGAGAGAGAGAGCUGCACAGGAUGAAGCAGCUGCCCUGAGCCCAUCUGGUGCUGUGCACCUGGUCCUUGUCCAGCCGAGGGCCUGGGGGCAGAAGAACACACCAUAGGGAGGCCCUUGUAUGGGUGUCUGCCCUAUCUCUUGCGGUCGCACUAGUGUGGAAUUCUCGGGUGUCAAGG
B3: ENSMUSG00000042529.416|Kcnj12 (ssRNA)
RNA: GGGAGUUCUACAGUCCGACGAUCGCUUCGAUAUCCGCAUGCUAGUGUGUGUGUGUGUGUGUGUGUGUGUGUGUGUGUGAACAUGUGUGAGGGUGUGGAGGUCCCAGGGUGUGUGUAUGUGAAUGUCAGUGGCUUGGGUGCUGUGUGGAGAGAGAGAGAGAGAGAGAGAGAGAGAGAGAGAGAGAGAGAGAGAGAGAGCUGCACAGGAUGAAGCAGCUGCCCUGAGCCCAUCUGGUGCUGUGCACCUGGUCCUUGUCCAGCCGAGGGCCUGGGGGCAGAAGAACACACCAUAGGGAGGCCCUUGCUCUUGCGGUCGCACUAGUGUGGAAUUCUCGGGUGUCAAGG
B4: ENSMUSG00000042529.424|Kcnj12 (ssRNA)
RNA: GGGAGUUCUACAGUCCGACGAUCGCUUCGAUAUCCGCAUGCUAGUGUGGAGGUCCCAGGGUGUGUGUAUGUGAAUGUCAGUGGCUUGGGUGCUGUGUGGAGAGAGAGAGAGAGAGAGAGAGAGAGAGAGAGAGAGAGAGAGAGAGAGAGCUGCACAGGAUGAAGCAGCUGCCCUGAGCCCAUCUGGUGCUGUGCACCUGGUCCUUGUCCAGCCGAGGGCCUGGGGGCAGAAGAACACACCAUAGGGAGGCCCUUGUAUGGGUGUCUGCCCUAUGUGAGGUCAUAGAAUGUUAAAUCUAUUUUACUCUUGCGGUCGCACUAGUGUGGAAUUCUCGGGUGUCAAGG
B5: ENSMUSG00000042529.420|Kcnj12 (ssRNA)
RNA: GGGAGUUCUACAGUCCGACGAUCGCUUCGAUAUCCGCAUGCUAGUGUGUGUGUGAACAUGUGUGAGGGUGUGGAGGUCCCAGGGUGUGUGUAUGUGAAUGUCAGUGGCUUGGGUGCUGUGUGGAGAGAGAGAGAGAGAGAGAGAGAGAGAGAGAGAGAGAGAGAGAGAGAGAGCUGCACAGGAUGAAGCAGCUGCCCUGAGCCCAUCUGGUGCUGUGCACCUGGUCCUUGUCCAGCCGAGGGCCUGGGGGCAGAAGAACACACCAUAGGGAGGCCCUUGUAUGGGUGUCUGCCCUAUGUGAGGCUCUUGCGGUCGCACUAGUGUGGAAUUCUCGGGUGUCAAGG
B6: ENSMUSG00000042529.423|Kcnj12 (ssRNA)
RNA: GGGAGUUCUACAGUCCGACGAUCGCUUCGAUAUCCGCAUGCUAGUGAGGGUGUGGAGGUCCCAGGGUGUGUGUAUGUGAAUGUCAGUGGCUUGGGUGCUGUGUGGAGAGAGAGAGAGAGAGAGAGAGAGAGAGAGAGAGAGAGAGAGAGAGAGAGCUGCACAGGAUGAAGCAGCUGCCCUGAGCCCAUCUGGUGCUGUGCACCUGGUCCUUGUCCAGCCGAGGGCCUGGGGGCAGAAGAACACACCAUAGGGAGGCCCUUGUAUGGGUGUCUGCCCUAUGUGAGGUCAUAGAAUGUUAAAUCUCUCUUGCGGUCGCACUAGUGUGGAAUUCUCGGGUGUCAAGG
B7: ENSMUSG00000042529.421|Kcnj12 (ssRNA)
RNA: GGGAGUUCUACAGUCCGACGAUCGCUUCGAUAUCCGCAUGCUAGUGUGAACAUGUGUGAGGGUGUGGAGGUCCCAGGGUGUGUGUAUGUGAAUGUCAGUGGCUUGGGUGCUGUGUGGAGAGAGAGAGAGAGAGAGAGAGAGAGAGAGAGAGAGAGAGAGAGAGAGAGCUGCACAGGAUGAAGCAGCUGCCCUGAGCCCAUCUGGUGCUGUGCACCUGGUCCUUGUCCAGCCGAGGGCCUGGGGGCAGAAGAACACACCAUAGGGAGGCCCUUGUAUGGGUGUCUGCCCUAUGUGAGGUCAUAGCUCUUGCGGUCGCACUAGUGUGGAAUUCUCGGGUGUCAAGG
B8: ENSMUSG00000042529.422|Kcnj12 (ssRNA)
RNA: GGGAGUUCUACAGUCCGACGAUCGCUUCGAUAUCCGCAUGCUAACAUGUGUGAGGGUGUGGAGGUCCCAGGGUGUGUGUAUGUGAAUGUCAGUGGCUUGGGUGCUGUGUGGAGAGAGAGAGAGAGAGAGAGAGAGAGAGAGAGAGAGAGAGAGAGAGAGAGCUGCACAGGAUGAAGCAGCUGCCCUGAGCCCAUCUGGUGCUGUGCACCUGGUCCUUGUCCAGCCGAGGGCCUGGGGGCAGAAGAACACACCAUAGGGAGGCCCUUGUAUGGGUGUCUGCCCUAUGUGAGGUCAUAGAAUGUUCUCUUGCGGUCGCACUAGUGUGGAAUUCUCGGGUGUCAAGG
B9: ENSMUSG00000042529.418|Kcnj12 (ssRNA)
RNA: GGGAGUUCUACAGUCCGACGAUCGCUUCGAUAUCCGCAUGCUAGUGUGUGUGUGUGUGUGUGUGUGAACAUGUGUGAGGGUGUGGAGGUCCCAGGGUGUGUGUAUGUGAAUGUCAGUGGCUUGGGUGCUGUGUGGAGAGAGAGAGAGAGAGAGAGAGAGAGAGAGAGAGAGAGAGAGAGAGAGAGCUGCACAGGAUGAAGCAGCUGCCCUGAGCCCAUCUGGUGCUGUGCACCUGGUCCUUGUCCAGCCGAGGGCCUGGGGGCAGAAGAACACACCAUAGGGAGGCCCUUGUAUGGGUGUCUGCUCUUGCGGUCGCACUAGUGUGGAAUUCUCGGGUGUCAAGG
B10: ENSMUSG00000042529.417|Kcnj12 (ssRNA)
RNA: GGGAGUUCUACAGUCCGACGAUCGCUUCGAUAUCCGCAUGCUAGUGUGUGUGUGUGUGUGUGUGUGUGUGUGAACAUGUGUGAGGGUGUGGAGGUCCCAGGGUGUGUGUAUGUGAAUGUCAGUGGCUUGGGUGCUGUGUGGAGAGAGAGAGAGAGAGAGAGAGAGAGAGAGAGAGAGAGAGAGAGAGAGAGCUGCACAGGAUGAAGCAGCUGCCCUGAGCCCAUCUGGUGCUGUGCACCUGGUCCUUGUCCAGCCGAGGGCCUGGGGGCAGAAGAACACACCAUAGGGAGGCCCUUGUAUGGGCUCUUGCGGUCGCACUAGUGUGGAAUUCUCGGGUGUCAAGG

Over roughly 9,900 sequences, “r (bound/input frequency ratio)” has its median near 0.7; the highest 2% begin near 6.5. The sample holds the highest values, similar sequences and a random draw of the others, so the mix is not that of the screen.

TDP-43, sequence (Q13148 whole entry): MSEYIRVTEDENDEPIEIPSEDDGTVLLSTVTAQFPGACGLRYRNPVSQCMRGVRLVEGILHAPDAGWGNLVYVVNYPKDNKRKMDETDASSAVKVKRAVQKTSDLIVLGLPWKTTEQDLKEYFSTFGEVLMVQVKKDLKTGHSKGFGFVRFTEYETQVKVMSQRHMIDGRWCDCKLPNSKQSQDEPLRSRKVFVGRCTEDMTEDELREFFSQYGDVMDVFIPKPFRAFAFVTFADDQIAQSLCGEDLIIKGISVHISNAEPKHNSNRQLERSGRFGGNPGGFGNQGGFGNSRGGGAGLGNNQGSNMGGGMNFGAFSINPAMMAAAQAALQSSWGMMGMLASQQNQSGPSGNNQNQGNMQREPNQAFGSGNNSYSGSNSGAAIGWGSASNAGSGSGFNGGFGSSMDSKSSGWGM

This experiment concerns the target TDP-43 (Homo sapiens, UniProt Q13148 1-414). Briefly: RNA Bind-n-Seq with designed 260-mer pool; 25 mM Tris-HCl, 150 mM KCl, 3 mM MgCl2, BSA (printed 500 mg/mL), 20 units/mL SUPERase IN; pH not stated; 500 nM RNA pool, 1 h, 4 C; TDP-43 5, 50, 500 nM; high values mean tight binding. To be noted: protein: recombinant; tags: SBP (GST cleaved off with PreScission; pGEX-GST-SBP). Put shortly:
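Binding (R) is the ratio of each oligo's mapped-read-normalized abundance in the bound fraction to its abundance in the input. To obtain it, SBP-tagged recombinant TDP-43 (5, 50 or 500 nM) on streptavidin beads was incubated with 500 nM of an in vitro-transcribed 260-nt 3′ UTR oligo pool for 1 h at 4 °C in 25 mM Tris-HCl, 150 mM KCl, 3 mM MgCl2, BSA and SUPERase IN. The RNA retained after washing was released with biotin, then reverse transcribed, amplified by PCR and sequenced.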
On to B1, for which the binding signal is 1.04 R (bound/input frequency ratio).

For the molecule B2, the binding signal is 6.65 R (bound/input frequency ratio). To B3 belongs 6.11 R (bound/input frequency ratio). For B4, the binding signal was 5.67 R (bound/input frequency ratio).

As for B5, the binding signal is 6.59 R (bound/input frequency ratio).

In the case of B6, the binding signal was 7.6 R (bound/input frequency ratio). With B7, the binding signal is 6.04 R (bound/input frequency ratio). Under B8 stands 6.32 R (bound/input frequency ratio). To B9 belongs 6.38 R (bound/input frequency ratio); to B10, 5.22 R (bound/input frequency ratio).
